Inhibition data for 86 molecules are collected here from PubChem BioAssay AID1645858 (Buhrlage Lab, Dana-Farber Cancer Institute and Novartis …, 2021).

The whole screen tested about 47,000 compounds, of which about 330 (0.7%) were called active. Rule as the data show it: active = inhibition above about 30%; inactive = the rest. Shown is part of a subset that was picked to be rich in actives.

In general, inhibition refers to the drop in the measured response relative to a control, in per cent.

Chain of OTU domain-containing protein 3 (Homo sapiens) (Q5T2D3 whole entry, looked up, the tested form may be a part): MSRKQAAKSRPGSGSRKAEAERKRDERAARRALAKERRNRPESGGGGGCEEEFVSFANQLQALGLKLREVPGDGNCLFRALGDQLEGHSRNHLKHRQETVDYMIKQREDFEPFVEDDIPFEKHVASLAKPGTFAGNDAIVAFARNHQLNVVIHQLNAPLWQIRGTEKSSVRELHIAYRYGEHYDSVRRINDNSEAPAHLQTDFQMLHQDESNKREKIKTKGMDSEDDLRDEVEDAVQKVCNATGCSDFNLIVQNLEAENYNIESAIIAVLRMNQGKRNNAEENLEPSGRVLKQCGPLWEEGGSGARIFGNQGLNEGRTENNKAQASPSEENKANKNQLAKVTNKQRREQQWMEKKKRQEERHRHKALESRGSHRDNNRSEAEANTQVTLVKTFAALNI

This assay has as its target OTU domain-containing protein 3 (Homo sapiens) (UniProt Q5T2D3). Put plainly: inhibitors of human OTUD3 deubiquitinase (AID 1645858). To be noted: purified OTUD3, Ub-rhodamine fluorescence, 2 h; at 25 µM; stronger effect = higher value.
In the case of `CCNC1CN(C(=O)Cn2nnc3ccccc32)C2(CCCCC2)C1` (stereo unspecified), the inhibition was 2.28% (inactive).

In the case of `Cc1ccccc1S(=O)(=O)NCc1nc2cccnc2n1C1CC1`, the inhibition was -1.25% (inactive).

In the case of `O[C@H]1[C@H](NCc2cnc3ccccc3c2)[C@@H](c2cncnc2)C[C@H]1O`, the inhibition was -7.7% (inactive).

For the molecule `CCNC(=O)CCc1nc2c(C)nn(-c3ccccc3)c2n(CC)c1=O`, the inhibition is 9.41% (inactive).

`Nc1c(C(=O)CN2CCc3ccccc32)c(=O)[nH]c(=O)n1C1CC1`: the inhibition is -63.2% (inactive).

On to `O=C(COC(=O)C1CCN(S(=O)(=O)c2c(Cl)cccc2Cl)CC1)Nc1ccc2c(c1)CCC2`, for which the inhibition was 0.0518% (inactive).

In the case of `Cc1ccccc1CNC(=O)c1cn(C)nc1S(=O)(=O)N1CCC(C)CC1`, the inhibition is 1.12% (inactive).

Consider `CCC(C)C1NC(=O)C(Cc2ccc(O)cc2)NC(=O)C(CCC(N)=O)NC(=O)C2CCCN2C(=O)C(C(C)C)NC(=O)C(CCC(=O)O)NC(=O)C(C(C)O)NC(=O)C(NC(=O)C(CCCN)NC(=O)C(CCC(=O)O)NC(=O)CCCCCCCCCCCCCC(C)C)Cc2ccc(cc2)OC1=O` (stereo unspecified), for which the inhibition is 5.05% (inactive).

Regarding `Oc1cccc2nc3c(O)cccc3nc12`, the inhibition was 60.7% (active).

Turning to `COC(=O)c1ccc(CN(C)C(=O)c2ccc(-c3nnc(-c4ccccc4)o3)cc2)cc1`, the inhibition was -0.482% (inactive).

Regarding `Cc1nccc(N2CCC(Cc3cncc(-c4cnc(C)n4C)n3)C2)n1` (stereo unspecified), the inhibition is 3.33% (inactive).

Take `CSc1nc2c(c(Nc3ccc(C(C)=O)cc3)n1)CCC2`: the inhibition is -0.0554% (inactive).

Consider `CCc1ccc(S(=O)(=O)Nc2cc(C(=O)Nc3ccccc3)ccc2OC)cc1`, for which the inhibition was -4% (inactive).

On to `Cc1nn(CC(C)C)c(C)c1CC(=O)N1CCCC1c1cnn(C)c1` (stereo unspecified), for which the inhibition is -0.626% (inactive).

Turning to `COc1ccc(-c2ccc(CCC(=O)NCc3ccccc3)o2)cc1`, the inhibition was 0.714% (inactive).

Consider `COc1ccc(-c2[nH]c3ccccc3c2SCCNC(=O)c2ccc(S(=O)(=O)N3CCOCC3)cc2)cc1`, for which the inhibition is 11.6% (inactive).

As for `O=C1C(O)=C(c2ccc(O)c(O)c2)C(=O)C(O)=C1c1ccccc1`, the inhibition was 73.3% (active).

Regarding `CC(C)c1ncc(CN2CCC3(CC2)CN(S(C)(=O)=O)Cc2ccccc2O3)cn1`, the inhibition was -4.5% (inactive).

Take `Cc1ccc(CN2C(=O)C(CC(=O)Nc3ccc(F)cc3)n3c2nc2ccccc23)cc1` (stereo unspecified): the inhibition was -8.71% (inactive).

Turning to `CC(NC(=O)c1ncoc1-c1ccc(F)cc1)c1ccccn1` (stereo unspecified), the inhibition was 3.88% (inactive).

`Cc1ccc(C(=O)N2C[C@H]3NC(=O)c4ccccc4C(=O)[C@@]3(C)C2)cc1`: the inhibition is -0.0157% (inactive).

As to `COc1cc(OC)cc(-c2nnc(NC(=O)c3ccc([N+](=O)[O-])o3)o2)c1`, the inhibition is 40.4% (active).

Take `Cc1cc(C)n(CCCNS(=O)(=O)c2ccc(C(C)(C)C)cc2)n1`: the inhibition is -3.74% (inactive).

`O=C(Nc1nnc(-c2cccc([N+](=O)[O-])c2)o1)C1CCN(S(=O)(=O)c2ccc3c(c2)CCC3)CC1`: the inhibition is 30.3% (active).

Regarding `COc1ccc(CC2c3cc(OC)c(OC)cc3CCN2C(=O)c2ccc(C)c(Cl)c2)cc1OC` (stereo unspecified), the inhibition was 1.03% (inactive).

For `N#Cc1c(N)nc2c(c1N)CC(C(F)(F)F)O2` (stereo unspecified), the inhibition is -4.36% (inactive).

Turning to `COc1ccc(NC(=O)Cn2ncc3cccn3c2=O)cc1`, the inhibition was -2.63% (inactive).

As to `Cc1nc(-c2ncc[nH]2)cc(C2CCCCN2S(=O)(=O)N(C)C)n1` (stereo unspecified), the inhibition was -4.61% (inactive).

`CSc1nccc(-c2ccc(F)cc2)c1C#N`: the inhibition is 11% (inactive).

In the case of `NC(=O)CC[C@H](NC(=O)[C@@H]1CCCN1C(=O)[C@H](Cc1ccccc1)n1c(=O)[nH]c2ccccc2c1=O)C(=O)O`, the inhibition is -2.35% (inactive).

Consider `OC1CCC(Nc2nc(CN3CCOCC3)nc3sc4c(c23)CCC4)CC1` (stereo unspecified), for which the inhibition is 1.88% (inactive).

On to `COCCn1cc2c3c(cccc31)CN(C(=O)c1cnccn1)CC2`, for which the inhibition is -12.8% (inactive).

As for `COc1ccccc1C(=O)Nc1ccc(N(c2ccccc2)C(C)C)cc1`, the inhibition is 2.72% (inactive).

Regarding `C=C1CCC2[C@](C)(CCC[C@]2(C)C(=O)OC)[C@H]1CCc1ccoc1/C=C/C(=O)O` (stereo partly specified), the inhibition was 57.1% (active).

With `Cc1nc2n(n1)CCN(C(=O)c1cc(-c3cccs3)[nH]n1)C2`, the inhibition is 0.034% (inactive).

`CCc1nnc(-c2ccc(=O)n(CC(=O)N3CCN(C(C)C)CC3)c2)o1`: the inhibition was -5.08% (inactive).

`Cc1cccc(-c2c3c(=O)n(C)c(=O)n(C)c3cn2Cc2ccc(F)cc2)c1`: the inhibition was -12.7% (inactive).

Turning to `O=C(N[C@@H]1C[C@@H](Oc2cccnc2)[C@H](O)[C@H]1N1CCCCC1)c1ccccn1`, the inhibition was -9.39% (inactive).

With `O=C(Cn1cccc1-c1nnc(C2CC2)o1)NC1CCCCC1`, the inhibition is -15.9% (inactive).

As to `CCOC(=O)N1CCN(c2nc3c(c(=O)[nH]c(=O)n3C)n2CCSc2ncccn2)CC1`, the inhibition is 13.2% (inactive).

Consider `O=C(Nc1ccc(Cl)c(Cl)c1)C1C2C=CC3(O2)C1C(=O)N(CCCN1CCN(Cc2ccccc2)CC1)C3C(=O)NC1CCCCC1` (stereo unspecified), for which the inhibition is -13.9% (inactive).

`c1cc(CNCc2ccc3c(c2)OCO3)ccn1`: the inhibition is 0.0568% (inactive).

Take `Cc1cccc(Nc2nccnc2C2CCCN2C(=O)c2ccnnc2)n1` (stereo unspecified): the inhibition was 10.1% (inactive).

Turning to `CC(Oc1ccccc1)C(=O)Nc1ccc(-c2cn3cccnc3n2)cc1` (stereo unspecified), the inhibition is 4.02% (inactive).

Regarding `COc1ccccc1CCN[C@H]1CS(=O)(=O)C[C@@H]1S(=O)(=O)c1ccccc1`, the inhibition was 2.36% (inactive).

Turning to `CN1CCN(c2nc3c(s2)CN(C(=O)c2ccnn2C)CC3)CC1`, the inhibition is -25.7% (inactive).

Regarding `Cc1ccc(S(=O)(=O)c2cn(CC(=O)NC3CCCC3)c3nc(C)ccc3c2=O)cc1`, the inhibition was -8.29% (inactive).

As for `c1ccc(-c2ccc(NCc3ccc4c(c3)OCO4)nn2)cc1`, the inhibition is 43.5% (active).

As for `O=C(CCc1nnc2ccc(N3CCCC3)nn12)NCc1ccc(F)cc1`, the inhibition is 12% (inactive).

As for `CN(C(=O)COc1ccc(C(N)=O)cc1)C1CCCCC1`, the inhibition is -6.97% (inactive).

In the case of `CC1(C)Cc2c(c(-c3ccco3)nc3sc4c(SCCCc5ccccc5)ncnc4c23)CO1`, the inhibition is 33.5% (active).

With `Cc1ccc(S(=O)(=O)N2CCC3(CC2)OC(C(=O)NCC(C)C)Cn2ccnc23)cc1` (stereo unspecified), the inhibition is -3.62% (inactive).

Take `Cc1ccc(S(=O)(=O)NCCc2nnc3ccc(SCC(=O)NCc4ccc5c(c4)OCO5)nn23)cc1`: the inhibition was 11.1% (inactive).

In the case of `C[C@@H]1CC[C@H]2C(CN3CCN(C)CC3)C(=O)O[C@]23[C@H]1CC[C@@]1(C)O[C@@H]31` (stereo partly specified), the inhibition is 4.7% (inactive).

`Cc1cnc2nc3c(cc2c1)CN(S(=O)(=O)c1cc(F)ccc1C)CC3`: the inhibition is -230% (inactive).

Turning to `C[C@@H]1CC[C@H]2C(CN3CCCC(C)(C)C3)C(=O)O[C@]23[C@H]1CC[C@@]1(C)O[C@@H]31` (stereo partly specified), the inhibition is -0.238% (inactive).

Consider `Cc1cccc(-c2nnc(-c3cccc(S(=O)(=O)N4CCCC4)c3)o2)c1`, for which the inhibition is 10.7% (inactive).

As to `Cc1ccc(S(=O)(=O)N2C[C@H]3NC(=O)c4ccccc4C(=O)[C@@]3(C)C2)cc1`, the inhibition was -3.74% (inactive).

With `Cc1occc1C(=O)Nc1cc(-c2ccc(F)cc2)nn1C`, the inhibition was -0.358% (inactive).

With `CC(C)c1cc(C2CCCN2C(=O)Cc2ccc(F)cc2)no1` (stereo unspecified), the inhibition is 2.85% (inactive).

`NS(=O)(=O)c1cccc(CNC(=O)C2(c3ccccc3)CCC2)c1`: the inhibition is 0.73% (inactive).

Consider `COc1cccc(CN2C[C@@]34CN(C(=O)C5CCC5)C[C@@H](C[C@@H]3S2(=O)=O)O4)c1`, for which the inhibition was 9.25% (inactive).

In the case of `COc1ccccc1Cn1cnc2c([nH]c3cc(OC)c(OC)cc32)c1=O`, the inhibition was 0.0298% (inactive).

Regarding `N#Cc1cccc(CN2CC[C@@H]3[C@@H](CO[C@@H]3CNc3ncccn3)C2)c1`, the inhibition was 0.273% (inactive).

With `CN1CCN(c2ccc3nnc(CCC(=O)NC4CCN(Cc5ccccc5)CC4)n3n2)CC1`, the inhibition is 5.05% (inactive).

As to `COc1ccc(CNC(=O)c2[nH]nc3c2CCc2ccccc2-3)cc1`, the inhibition is -5.63% (inactive).

With `CCC(=O)Nc1nc2cc(NC(=O)c3ccc(OC)cc3)ccc2s1`, the inhibition is 17.4% (inactive).

As for `CCN1C[C@@]23CN(C(=O)c4cccc(Cl)c4)C[C@@H](C[C@@H]2S1(=O)=O)O3`, the inhibition is 11.4% (inactive).

On to `C=C1CCC2[C@](C)(CCC[C@]2(C)C(=O)OC)[C@H]1CCc1ccoc1C[N+](C)(C)Cc1ccccc1` (stereo partly specified), for which the inhibition is 22.7% (inactive).

Regarding `COc1ccc(NC(=O)c2cn(C)nc2S(=O)(=O)N2CCCCCC2)cc1`, the inhibition was 11% (inactive).

For the molecule `Cc1coc2c(C)c3oc(=O)c(CC(=O)N4CC[C@@]5(O)CCCC[C@H]5C4)c(C)c3cc12`, the inhibition was -9.33% (inactive).

For the molecule `CC1CN(S(=O)(=O)c2cccc(Cl)c2)Cc2ccccc2N1C` (stereo unspecified), the inhibition is -2.48% (inactive).

Take `CCn1c(CNC(=O)c2ccco2)nnc1SCC(=O)Nc1cccc(F)c1`: the inhibition is 0.153% (inactive).

On to `CC(=O)c1ccc(NC(=O)CSc2ncnc3c2cnn3-c2ccc(C)cc2C)cc1`, for which the inhibition is -0.915% (inactive).

For the molecule `CC(C)=CCC/C(C)=C\Cc1c(O)cc(C)c(C=O)c1O`, the inhibition is -3.19% (inactive).

As for `N[C@@H]1C[C@@H](Oc2cccnc2)[C@H](O)[C@H]1N1CCN(c2ccccc2)CC1`, the inhibition is -8.12% (inactive).

`Cc1noc(-c2cccn(Cc3cc(F)ccc3F)c2=O)n1`: the inhibition was 5.03% (inactive).

Take `Cc1cc(N2C(=O)c3oc4ccccc4c(=O)c3C2c2ccc(F)cc2)no1` (stereo unspecified): the inhibition was -4.24% (inactive).

Turning to `CC(=O)c1sc(NC(=O)c2ccc(S(=O)(=O)N3CC(C)CC(C)C3)cc2)nc1C` (stereo unspecified), the inhibition was 4.19% (inactive).

Consider `O=C(CNC(=O)C1COc2ccccc2O1)Nc1ccccc1Br` (stereo unspecified), for which the inhibition is -5.2% (inactive).

Take `O=C(Nc1ccccc1Cl)N1C[C@H]2C[C@H]3[C@](C1)(CN(Cc1cccnc1)S3(=O)=O)O2`: the inhibition was 2.31% (inactive).

Take `Clc1ccc2[nH]c3c(ccc4c5cc(Cl)ccc5[nH]c43)c2c1`: the inhibition was 3.62% (inactive).

On to `COc1cccc(-c2ocnc2C(=O)NCc2ccc(OC)c(OC)c2)c1`, for which the inhibition was -12.9% (inactive).

In the case of `O=C(Cc1c(Cl)cccc1Cl)NCc1cccc(C(F)(F)F)c1`, the inhibition is 4.26% (inactive).

For `CS(=O)(=O)c1ccc(C(=O)Nc2ccccc2-c2ccccc2)cc1`, the inhibition was 11.2% (inactive).

In the case of `Cc1cc(S(=O)(=O)N2CC=C(c3c(C)[nH]c4ccccc34)CC2)ccc1F`, the inhibition is -29.4% (inactive).
